Results taken from the supplement of paper PMC10849652.
Of roughly 7,900 targets only a part is listed; those with a hit were picked by preference. About 0.6% of all pairs of compound and target were hits.

compound: C[C@H](C1=CC=C(C=C1)C(=O)NC2=C3C=CNC3=NC=C2)N; assay: log2 fold change, soluble protein after heating vs DMSO (PISA); higher = thermal stabilisation; K562 cells, 10 uM, 30 min; active = over 0.2 and 3.5 SD of the protein, either way, in both replicates (recomputed)
Method in brief: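 K562 cells at 2×10^6 cells/mL were treated with 10 μM compound for 30 min. Aliquots were heated for 3 min across 48°C-58°C, pooled, and extracted in PBS with 0.5% NP-40 at 4°C; soluble protein was the supernatant after 21,000xg for 90 min. Soluble protein was quantified by TMTpro 16plex LC-MS/MS with channel sums equalised, and reported as log2 fold change in thermal stability against DMSO controls, with values from duplicates.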

Sequence of UniProt Q13409 (Q13409 whole entry, looked up): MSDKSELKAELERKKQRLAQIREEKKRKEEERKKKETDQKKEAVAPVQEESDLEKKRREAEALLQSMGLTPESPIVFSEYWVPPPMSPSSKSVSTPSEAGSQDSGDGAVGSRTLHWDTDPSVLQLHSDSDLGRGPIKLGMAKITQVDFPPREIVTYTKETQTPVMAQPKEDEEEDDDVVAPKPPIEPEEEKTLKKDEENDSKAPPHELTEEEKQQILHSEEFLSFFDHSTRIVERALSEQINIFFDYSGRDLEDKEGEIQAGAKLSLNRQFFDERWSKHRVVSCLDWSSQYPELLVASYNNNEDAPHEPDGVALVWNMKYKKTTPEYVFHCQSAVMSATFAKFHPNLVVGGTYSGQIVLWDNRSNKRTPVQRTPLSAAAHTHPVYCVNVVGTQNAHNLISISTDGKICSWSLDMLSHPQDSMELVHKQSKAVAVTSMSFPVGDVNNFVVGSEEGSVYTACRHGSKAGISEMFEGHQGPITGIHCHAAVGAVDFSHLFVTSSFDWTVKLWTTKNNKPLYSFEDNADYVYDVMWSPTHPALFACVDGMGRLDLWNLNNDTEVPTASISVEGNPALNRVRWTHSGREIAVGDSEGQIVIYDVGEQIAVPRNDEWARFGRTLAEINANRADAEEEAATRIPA
Sequence of UniProt Q16850 (Q16850 whole entry, looked up): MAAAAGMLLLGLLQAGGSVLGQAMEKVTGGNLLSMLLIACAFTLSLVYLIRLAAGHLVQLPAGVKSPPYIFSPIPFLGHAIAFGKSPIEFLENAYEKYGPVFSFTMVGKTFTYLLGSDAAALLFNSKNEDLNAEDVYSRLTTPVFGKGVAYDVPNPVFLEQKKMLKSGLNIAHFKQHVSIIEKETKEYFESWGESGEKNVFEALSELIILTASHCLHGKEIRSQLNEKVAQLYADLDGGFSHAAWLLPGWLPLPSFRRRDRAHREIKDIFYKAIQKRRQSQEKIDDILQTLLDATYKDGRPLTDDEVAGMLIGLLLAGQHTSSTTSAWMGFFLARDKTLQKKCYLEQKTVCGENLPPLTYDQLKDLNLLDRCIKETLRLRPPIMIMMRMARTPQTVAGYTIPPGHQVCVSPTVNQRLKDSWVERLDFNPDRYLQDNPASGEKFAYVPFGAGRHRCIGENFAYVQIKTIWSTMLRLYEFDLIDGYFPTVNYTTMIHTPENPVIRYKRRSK
Sequence of UniProt P18074 (P18074 whole entry, looked up): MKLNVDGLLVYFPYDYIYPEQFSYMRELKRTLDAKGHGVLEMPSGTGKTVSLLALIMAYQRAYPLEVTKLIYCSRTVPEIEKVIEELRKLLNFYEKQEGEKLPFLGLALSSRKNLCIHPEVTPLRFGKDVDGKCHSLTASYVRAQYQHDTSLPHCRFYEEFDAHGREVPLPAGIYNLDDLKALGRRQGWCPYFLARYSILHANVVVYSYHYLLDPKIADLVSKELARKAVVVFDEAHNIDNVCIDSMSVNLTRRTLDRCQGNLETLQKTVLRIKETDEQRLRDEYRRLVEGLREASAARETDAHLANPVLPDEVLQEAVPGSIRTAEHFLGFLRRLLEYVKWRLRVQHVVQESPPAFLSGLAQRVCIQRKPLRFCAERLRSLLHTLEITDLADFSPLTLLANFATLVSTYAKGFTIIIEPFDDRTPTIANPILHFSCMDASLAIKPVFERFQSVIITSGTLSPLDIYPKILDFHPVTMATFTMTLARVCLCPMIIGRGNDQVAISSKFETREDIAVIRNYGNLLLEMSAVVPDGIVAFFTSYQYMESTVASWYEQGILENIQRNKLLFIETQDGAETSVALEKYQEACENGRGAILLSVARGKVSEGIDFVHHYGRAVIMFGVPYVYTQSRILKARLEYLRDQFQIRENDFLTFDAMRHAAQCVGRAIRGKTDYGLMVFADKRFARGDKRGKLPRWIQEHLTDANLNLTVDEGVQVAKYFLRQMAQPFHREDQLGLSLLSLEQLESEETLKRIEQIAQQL
Sequence of UniProt Q01780 (Q01780 whole entry, looked up): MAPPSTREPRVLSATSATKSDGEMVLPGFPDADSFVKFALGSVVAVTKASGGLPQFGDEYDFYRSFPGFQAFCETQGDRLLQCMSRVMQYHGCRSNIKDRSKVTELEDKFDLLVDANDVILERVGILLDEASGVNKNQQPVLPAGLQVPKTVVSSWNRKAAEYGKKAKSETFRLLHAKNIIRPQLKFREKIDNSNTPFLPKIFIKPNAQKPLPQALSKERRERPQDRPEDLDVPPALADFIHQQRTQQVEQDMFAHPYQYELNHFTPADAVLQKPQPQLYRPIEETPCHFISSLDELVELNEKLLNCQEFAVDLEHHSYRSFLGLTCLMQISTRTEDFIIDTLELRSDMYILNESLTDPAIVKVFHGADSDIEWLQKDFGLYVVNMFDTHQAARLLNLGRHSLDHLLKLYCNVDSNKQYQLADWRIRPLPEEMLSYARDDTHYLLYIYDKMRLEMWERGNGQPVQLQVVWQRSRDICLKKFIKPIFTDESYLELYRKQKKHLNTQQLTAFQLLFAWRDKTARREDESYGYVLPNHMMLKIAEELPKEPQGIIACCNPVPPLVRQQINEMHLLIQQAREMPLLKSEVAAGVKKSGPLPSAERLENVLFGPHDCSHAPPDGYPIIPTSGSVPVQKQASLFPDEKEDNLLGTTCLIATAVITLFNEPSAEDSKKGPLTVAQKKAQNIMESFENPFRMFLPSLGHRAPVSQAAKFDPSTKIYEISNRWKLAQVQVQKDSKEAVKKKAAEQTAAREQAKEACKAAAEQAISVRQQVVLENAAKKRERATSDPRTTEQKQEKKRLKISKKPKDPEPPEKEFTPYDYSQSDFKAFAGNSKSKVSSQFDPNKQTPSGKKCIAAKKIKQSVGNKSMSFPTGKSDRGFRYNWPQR
Sequence of UniProt Q96G46 (Q96G46 whole entry, looked up): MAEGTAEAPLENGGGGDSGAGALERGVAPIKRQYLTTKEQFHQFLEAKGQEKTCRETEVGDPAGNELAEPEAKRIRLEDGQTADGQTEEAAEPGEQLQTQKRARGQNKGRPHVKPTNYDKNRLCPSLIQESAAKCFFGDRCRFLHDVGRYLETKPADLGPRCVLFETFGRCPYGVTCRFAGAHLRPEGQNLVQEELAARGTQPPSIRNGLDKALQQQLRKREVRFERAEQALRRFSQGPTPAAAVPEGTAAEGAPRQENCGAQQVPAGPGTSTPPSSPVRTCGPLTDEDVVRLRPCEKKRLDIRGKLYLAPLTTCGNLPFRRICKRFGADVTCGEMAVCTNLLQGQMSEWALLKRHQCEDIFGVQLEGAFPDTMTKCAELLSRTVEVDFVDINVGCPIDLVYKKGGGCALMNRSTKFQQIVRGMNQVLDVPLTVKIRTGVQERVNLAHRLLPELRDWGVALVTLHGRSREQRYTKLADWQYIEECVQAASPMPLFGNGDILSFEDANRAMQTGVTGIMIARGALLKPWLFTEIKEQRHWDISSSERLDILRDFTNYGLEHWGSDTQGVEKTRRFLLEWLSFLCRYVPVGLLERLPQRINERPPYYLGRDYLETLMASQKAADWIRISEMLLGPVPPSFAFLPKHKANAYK
Sequence of UniProt Q13948 (Q13948 whole entry, looked up): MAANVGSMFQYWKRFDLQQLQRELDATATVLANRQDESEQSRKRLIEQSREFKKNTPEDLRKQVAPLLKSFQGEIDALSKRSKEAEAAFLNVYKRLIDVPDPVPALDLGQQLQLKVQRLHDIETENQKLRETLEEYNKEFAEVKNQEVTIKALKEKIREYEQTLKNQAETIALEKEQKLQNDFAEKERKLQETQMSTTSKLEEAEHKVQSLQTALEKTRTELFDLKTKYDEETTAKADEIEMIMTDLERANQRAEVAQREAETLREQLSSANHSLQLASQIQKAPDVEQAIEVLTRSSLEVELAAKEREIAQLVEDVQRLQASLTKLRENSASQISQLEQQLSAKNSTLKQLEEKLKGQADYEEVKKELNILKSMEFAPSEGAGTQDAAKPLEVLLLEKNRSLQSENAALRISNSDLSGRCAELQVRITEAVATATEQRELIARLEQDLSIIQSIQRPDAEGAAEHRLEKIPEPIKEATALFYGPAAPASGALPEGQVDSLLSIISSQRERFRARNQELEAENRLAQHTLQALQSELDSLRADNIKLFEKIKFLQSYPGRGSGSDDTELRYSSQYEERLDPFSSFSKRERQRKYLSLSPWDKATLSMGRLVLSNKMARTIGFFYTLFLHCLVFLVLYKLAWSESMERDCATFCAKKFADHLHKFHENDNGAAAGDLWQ
Sequence of UniProt P39656 (P39656 whole entry, looked up): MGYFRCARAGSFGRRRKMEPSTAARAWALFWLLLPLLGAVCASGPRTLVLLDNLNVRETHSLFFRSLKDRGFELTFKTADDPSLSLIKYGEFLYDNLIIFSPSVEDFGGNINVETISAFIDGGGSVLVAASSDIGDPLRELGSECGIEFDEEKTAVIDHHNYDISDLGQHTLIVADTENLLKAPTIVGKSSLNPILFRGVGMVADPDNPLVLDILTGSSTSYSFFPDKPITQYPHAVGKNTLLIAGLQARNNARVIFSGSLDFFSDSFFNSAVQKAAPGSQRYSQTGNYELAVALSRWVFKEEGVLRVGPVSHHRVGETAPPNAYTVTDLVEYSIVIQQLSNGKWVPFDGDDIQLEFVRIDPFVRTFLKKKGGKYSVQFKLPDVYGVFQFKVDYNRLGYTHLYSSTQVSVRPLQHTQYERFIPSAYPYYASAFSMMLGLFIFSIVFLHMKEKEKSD
Sequence of UniProt Q9C073 (Q9C073 whole entry, looked up): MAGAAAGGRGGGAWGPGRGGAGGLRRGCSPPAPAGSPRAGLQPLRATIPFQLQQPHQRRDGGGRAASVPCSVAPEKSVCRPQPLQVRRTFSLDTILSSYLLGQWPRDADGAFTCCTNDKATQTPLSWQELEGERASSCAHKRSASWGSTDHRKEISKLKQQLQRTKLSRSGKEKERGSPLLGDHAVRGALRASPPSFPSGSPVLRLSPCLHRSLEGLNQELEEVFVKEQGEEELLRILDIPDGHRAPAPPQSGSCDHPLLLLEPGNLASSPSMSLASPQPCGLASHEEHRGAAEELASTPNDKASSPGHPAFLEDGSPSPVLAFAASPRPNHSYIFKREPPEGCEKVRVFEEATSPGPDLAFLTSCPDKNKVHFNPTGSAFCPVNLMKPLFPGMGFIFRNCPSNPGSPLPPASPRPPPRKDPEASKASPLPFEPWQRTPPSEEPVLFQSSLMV

log2 fold change, inactive:
EEF1B2 (UniProt P24534) 0.092
CTSL (UniProt P07711) 0.021
DNM2 (UniProt P50570) -0.021
EIF2AK1 (UniProt Q9BQI3) 0.045
DIAPH1 (UniProt O60610) 0.168
DUS2 (UniProt Q9NX74) 0.045
ERCC2 (UniProt P18074) -0.013
DYNC1LI2 (UniProt O43237) 0.393
DYNC1I2 isoform 5 (UniProt Q13409) -0.007
DIP2A (UniProt Q14689) -0.01
DMXL1 (UniProt Q9Y485) 0.048
DDOST (UniProt P39656) -0.055
DHFR (UniProt P00374) 0.239
CUX1 isoform 3 (UniProt P39880) -0.002
DNAJB12 (UniProt Q9NXW2) 0.035
CTSV (UniProt O60911) -0.01
EFCAB14 (UniProt O75071) 0.041
EXOC5 (UniProt O00471) 0.015
DUS3L (UniProt Q96G46) -0.075
EFL1 (UniProt Q7Z2Z2) 0.016
DYRK1A isoform 2 (UniProt Q13627) -0.107
FAF2 (UniProt Q96CS3) 0.049
ETNK1 (UniProt Q9HBU6) -0.032
EIF4G1 isoform 8 (UniProt Q04637) 0.109
DNAH5 (UniProt Q8TE73) -0.076
EEA1 (UniProt Q15075) -0.046
DBT (UniProt P11182) 0.054
FAM118A (UniProt Q9NWS6) 0.036
CUX1 isoform 2 (UniProt Q13948) -0.063
EXOSC10 (UniProt Q01780) -0.015
CYBA (UniProt P13498) -0.045
FADS1, A0A0A0MR51 -0.026
FAM117A (UniProt Q9C073) -0.132
EEF1AKNMT (UniProt Q8N6R0) 0.111
CYP51A1 (UniProt Q16850) 0.147
FAM83D (UniProt Q9H4H8) 0.014
DNTTIP2 (UniProt Q5QJE6) 0.268
EED, A0A5F9ZI63 0.007

log2 fold change, active:
DOCK8 (UniProt Q8NF50) 0.67
DNAH11 (UniProt Q96DT5) 0.695
